Experimental data taken from PubChem BioAssay AID493168 (National Center for Advancing Translational Sciences (NCATS), 2011).
Records with an inconclusive call do not appear. A call without a number means that no potency is given here. Calls of active or inactive are those of the source. Calls come from the whole dose curve; as a rule, active = well fitted inhibition curve with a large enough effect; inconclusive = small, poorly fitted or top-dose-only effect, or effect the other way; inactive = flat fitted curve, though single readings scatter.
Note: nearly all actives have a fitted effect of over 55% in size.
Potency is the fitted concentration of half-maximal effect.

These compounds were tested against Ubiquitin carboxyl-terminal hydrolase 2 (Homo sapiens) (UniProt O75604) (assay: Confirmation Assay for Inhibitors of Ubiquitin-specific Protease USP2a Using CHOP2 as the Reporter). Conditions: USP2 core, Ub-CHOP2 coupled reporter fluorescence; series mostly up to 38.3 µM.
Chain of Ubiquitin carboxyl-terminal hydrolase 2 (Homo sapiens) (O75604 whole entry, looked up): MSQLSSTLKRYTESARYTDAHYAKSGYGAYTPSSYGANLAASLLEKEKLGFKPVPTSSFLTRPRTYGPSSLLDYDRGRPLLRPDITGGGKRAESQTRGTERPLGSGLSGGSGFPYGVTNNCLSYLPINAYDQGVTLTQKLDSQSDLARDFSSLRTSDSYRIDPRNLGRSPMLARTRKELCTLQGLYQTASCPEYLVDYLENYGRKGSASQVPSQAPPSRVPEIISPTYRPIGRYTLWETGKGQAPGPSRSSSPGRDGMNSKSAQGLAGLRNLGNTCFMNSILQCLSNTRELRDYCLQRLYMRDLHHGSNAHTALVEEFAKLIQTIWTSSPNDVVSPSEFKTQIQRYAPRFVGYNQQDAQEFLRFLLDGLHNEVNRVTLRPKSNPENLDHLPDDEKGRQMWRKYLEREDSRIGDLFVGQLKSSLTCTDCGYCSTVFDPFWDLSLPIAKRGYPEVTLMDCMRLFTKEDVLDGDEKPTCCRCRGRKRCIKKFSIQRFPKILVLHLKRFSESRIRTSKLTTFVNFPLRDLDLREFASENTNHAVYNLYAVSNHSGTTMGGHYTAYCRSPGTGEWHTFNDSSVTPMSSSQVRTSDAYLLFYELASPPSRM
Excerpt: NIH Molecular Libraries Probe Centers Network [MLPCN] NIH Chemical Genomics Center [NCGC] MLSCN Grant: XO1-MH079852-01 PI Name: Nicholson, Ben. Progenra Inc, Malvern, PA NCGC Assay Overview: Homeostasis of cellular proteins is maintained through a combination of synthesis and degradation. The pathway that accounts for the majority of protein degradation is the ubiquitin-proteasomal pathway. Ubiquitin (Ub) is highly conserved in all cells and the generation of a multi-Ub chain typically targets proteins for degradation by the proteasome. However, ubiquitination is highly reversible and dynamic. Deubiquitination, the reverse process, is catalyzed through the action of enzymes referred to as isopeptidases or deubiquitinating enzymes (DUBs). This group of enzymes is collectively responsible for maintaining adequate pools of free ubiquitin and regulating the ubiquitination status of cellular proteins. The class of DUBs referred to as the ubiquitin-specific proteases (USP) family functions endoproteolytically to cleave Ub chains from a wide range of protein substrates. USP2a deubiquitinates fatty acid synthase (FASN) which has recently been identified as an emerging oncology target. To identify inhibitors of USP2a a cell-free assay was employed. […] The reporter enzyme chosen is an […] called CHOP2, which is activated when the Ub is cleaved by USP2. The free and now activated reporter can subsequently act on its reporter substrate. Thus, this coupled assay gives a fluorescent read-out at excitation/emission wavelengths of 485/531. The assay was developed by Progenra, Inc. and has been licensed for sale by LifeSensors, Inc. as Ub-CHOP2-Reporter-Kit (#PR1101).
NCGC Assay Protocol Summary: The assay buffer, prepared fresh at the day of the assay, contains 20mM Tris-HCl pH 8.0, 2mM CaCl2, 2mM beta-Mercaptoethanol, 0.05% CHAPS. 3ul of 20nM (10nM final) USP2 core, which is stored on ice, is dispensed into a medium-binding black solid Kalypsys 1,536 well plate using the Kalypsys dispenser. The assay plate is then pinned with 23nL compound with the Kalypsys pintool in columns 5-48. The controls are pinned as follows: column 1 two-fold dilutions of 2M NEM in duplicate; column 2 2M NEM (final concentration 38.2mM); column 3&4 DMSO. The assay plate is incubated at RT for 30min. Subsequently, 1.5uL of 100nM (25nM final) Ub-CHOP2 and 1.5uL of 100nM (25nM final) Reporter Substrate (both stored on ice and protected from light) were dispensed into the plate using the Kalypsys dispenser. Plates were read after 60min RT incubation on a ViewLux (Perkin Elmer) plate reader using the following wavelengths Ex 485nm /Em 531nm. Data were normalized to the to AC100 inhibition (NEM). Concentration-response curves were fitted to the normalized data and the concentration-response curves were then classified based on curve quality (r2), response magnitude and degree of measured activity. The time zero reading was used to flag fluorescence artifacts. Keywords: ubiquitination, deubiquitination, proteases, profluorescent, MLSMR, MLPCN, NIH Roadmap, qHTS, NCGC
`Cc1cccc(NC(=S)NCc2ccc3c(c2)cc(C)n3C)c1C` was tested, and the Potency was “inactive”. With `COc1ccc(-c2cc(C(F)(F)F)nc(S(C)(=O)=O)n2)cc1` the Potency was “inactive”. `COc1ccccc1NC(=O)N1CCN(c2ccccn2)CC1` was tested, and the Potency was “inactive”. In the case of `Cn1c(=O)[nH]c(=O)c2c1nc(NCc1ccccc1)n2CCCc1ccccc1`, the Potency is reported as “inactive”. `CC(C)c1ccc(NC(=O)C(c2ccc3c(c2)OCO3)N2CCCCC2)cc1` (stereo not given) was tested, and the Potency was “inactive”. In the case of `O=C(Nc1ccncc1)c1ccc(S(=O)(=O)Nc2ccccc2)cc1`, the Potency is reported as 14.7 µM (active). With `CC1CC(C)CN(C(=O)CSc2nnc(-c3ccc(Cl)cc3)o2)C1` (stereo not given) the Potency was “inactive”. `CCOC(=O)N1CCN(CC(=O)n2c(C)c(C)c3ccccc32)CC1` was tested, and the Potency was “inactive”. `Cc1ccc(-c2c(C)n([O-])c3c([n+]2=O)CCC3)o1` was tested, and the Potency was “inactive”. With `Cc1ccc(C(=O)C(=S)N2CCOCC2)cc1` the Potency was “inactive”. In the case of `CC(C)C(=O)Nc1ccc(C(=O)N2CCCCCC2)cc1`, the Potency is reported as “inactive”. In the case of `O=C(Nc1cccc(S(=O)(=O)NC2=NCCC2)c1)c1cc(-c2ccco2)nc2ccccc12`, the Potency is reported as 16.5 µM (active). For `COCCn1c(SCC(=O)Nc2cc(C)on2)nnc1-c1ccccc1`, the Potency was “inactive”. With `O=C(O)CC(C(=O)O)N1C(=O)/C(=C/C=C/c2ccco2)SC1=S` (stereo not given) the Potency was 4.14 µM (active). For `CC1Cc2ccccc2N1C(=O)Cn1c(=O)oc2cc(S(=O)(=O)NC3CCCC3)ccc21` (stereo not given), the Potency was “inactive”. `Nc1cc(=O)[nH]c(SCc2cccc(Cl)c2)n1` was tested, and the Potency was “inactive”. For `C=CCn1c(Br)nc2c1c(=O)n(C)c(=O)n2C`, the Potency was “inactive”. `Cc1ccc(C(=O)N(C)CC(=O)Nc2cccc(C)c2C)o1` was tested, and the Potency was “inactive”. For `Cc1c(NC(=O)c2ccc(COc3ccc4ccccc4c3)o2)c(=O)n(-c2ccccc2)n1C`, the Potency was “inactive”. `FC(F)(F)C1=Nc2cccc3cccc(c23)N1` was tested, and the Potency was “inactive”. With `CN(C)S(=O)(=O)c1cccc(NC(=S)NNC(=O)c2cc3ccccc3cc2O)c1` the Potency was “inactive”. `CC(=O)Nc1ccc(NC(=O)C2CCCN(S(=O)(=O)c3ccc(Cl)cc3)C2)cc1` (stereo not given) was tested, and the Potency was “inactive”. With `Cc1ccc(NC(=O)CCC(=O)OC(C)C(=O)c2ccccc2)cc1` (stereo not given) the Potency was “inactive”. For `Cc1noc(/C=C/NCc2cccnc2)c1S(=O)(=O)N(C)CC(=O)N1CCc2ccccc21`, the Potency was “inactive”. `COc1ccc(S(=O)(=O)N2CCCCC2)cc1NC(=O)Cc1c[nH]c2ccccc12` was tested, and the Potency was “inactive”. `Cc1cc(NC(=O)COC(=O)CCCOc2ccc(Cl)cc2C)no1` was tested, and the Potency was “inactive”. With `O=C(Cc1ccc(S(=O)(=O)N2CCOCC2)s1)NCCC(c1ccccc1)c1ccccc1` the Potency was “inactive”. `c1ccc(-c2ccccc2OCCCN2CCOCC2)cc1` was tested, and the Potency was “inactive”. `O=C(O[C@@H]1OC2COC(=O)c3cc(O)c(O)c(O)c3-c3c(cc(O)c(O)c3O)C(=O)O[C@@H]([C@H]1O)[C@@H]2O)c1cc(O)c(O)c(O)c1` was tested, and the Potency was 16.5 µM (active). In the case of `C#CCOCCOCCOCCNc1nc(N2CCN(C(=O)CCCCCCCCCCNC(=O)[C@@H](CCC(=O)O)n3cc(CCCCCN)nn3)CC2)nc(N2CCN(C(=O)CCCCCCCCCCNC(=O)[C@H]([C@@H](C)CC)n3cc(CCCCCN)nn3)CC2)n1`, the Potency is reported as 11.7 µM (active). For `Cc1ccc(O)c(CC(C)C)n1`, the Potency was “inactive”. In the case of `CCc1c(O)nc(SCC(=O)Nc2ccccc2OC)[nH]c1=O`, the Potency is reported as “inactive”. In the case of `COCCCNC(=O)C1CCN(c2nc(C)cc(C)n2)CC1`, the Potency is reported as “inactive”. With `O=C(NN=Cc1ccc(N2CCOCC2)s1)c1ccc([N+](=O)[O-])cc1` the Potency was “inactive”. For `CCN(C[C@H]1N[C@@](CC)(C(=O)OC)[C@H]2C(=O)N(Cc3ccccc3)C(=O)[C@@H]12)C(=O)Nc1ccc(C)cc1`, the Potency was “inactive”. In the case of `CCCOC(=O)CCCCC1SCC(NC(=O)OC)C1NC(=O)OC` (stereo not given), the Potency is reported as “inactive”. For `Cc1noc(NS(=O)(=O)c2ccc(N3CC(O)=C(c4ccccc4)C3=N)cc2)c1C`, the Potency was “inactive”. `Cc1[nH]c2ccccc2c1C(c1ccccn1)c1c(C)[nH]c2ccccc12` was tested, and the Potency was “inactive”. `CC(C)CC(=O)Nc1cccc(-c2nc3ccccc3o2)c1` was tested, and the Potency was “inactive”. In the case of `Cc1ccc(/C(O)=C/C(=O)C(=O)NNC(=O)C(O)(c2ccccc2)c2ccccc2)cc1`, the Potency is reported as 14.7 µM (active).
